Screens from PubChem BioAssay.
Rows were chosen to be rich in hits. Some 7.5% of all compounds tested hit in one or more screens of this group.
ELG1 genotox: induces genotoxicity in HEK293T cells with luciferase-tagged ELG1; actives 1.3% (n = 330,000); Potency, µM (titrated, usually from 46 µM), for the others: at the top dose activity change, positive = activation, most hits filed as activators; AID 504466; HEK293T ELG1-luciferase reporter, luminescence, 16 h; note: % of control where 0% means no effect; nearly all actives have a fitted effect of over 60% in size
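Genotoxic stress is detected as increased luminescence from luciferase-tagged ELG1 in HEK293T cells, measured with ONE-Glo after a 16 hr treatment at 37 °C.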
FLuc modulator: counter-screen for miR-21 project: firefly luciferase inhibitors or activators | Potency, µM (series often up to 57.5 µM), for inactives: at the top dose activity change, negative = inhibition, hits mostly inhibitors | purified FLuc, Km substrates, luminescence inhibition | actives 6.9% (n = 360,000) | P08659;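 note: plate controls were vehicle for no effect and reference inhibitor for full effect; nearly all actives have a fitted effect of over 55% in size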
Target sequence (P08659 whole entry, looked up): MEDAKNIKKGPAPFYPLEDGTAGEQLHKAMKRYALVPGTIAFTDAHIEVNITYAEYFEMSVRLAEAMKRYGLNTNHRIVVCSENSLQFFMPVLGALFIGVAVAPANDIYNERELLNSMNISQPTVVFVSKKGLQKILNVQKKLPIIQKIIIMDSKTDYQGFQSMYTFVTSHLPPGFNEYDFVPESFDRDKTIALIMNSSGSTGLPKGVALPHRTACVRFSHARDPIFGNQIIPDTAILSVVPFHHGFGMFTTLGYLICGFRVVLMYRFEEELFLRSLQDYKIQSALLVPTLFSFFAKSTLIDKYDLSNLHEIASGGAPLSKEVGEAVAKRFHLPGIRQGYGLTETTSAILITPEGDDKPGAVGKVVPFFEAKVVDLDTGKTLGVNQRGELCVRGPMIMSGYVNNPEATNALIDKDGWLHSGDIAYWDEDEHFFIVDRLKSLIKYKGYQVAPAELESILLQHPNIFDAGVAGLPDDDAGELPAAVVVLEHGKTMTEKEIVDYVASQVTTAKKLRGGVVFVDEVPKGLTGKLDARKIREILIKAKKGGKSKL
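Biochemical qHTS of compounds, final roughly 60 µM downward over six points, against 10 nM purified firefly luciferase using Km concentrations of substrates (10 uM D-luciferin, 10 uM ATP) in Tris acetate pH 7.5 buffer; luminescence output.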
SMN2 splice up: SMN2 splice variant enhancement. HEK293 SMN2-luciferase splicing reporter, luminescence, 30-36 h. actives 2.8% (n = 210,000). AID 1458. Potency, µM (series often up to 46.1 µM), for inactives: top-dose activity change, positive = activation, usual class: activators; note: % of control where 0% means no effect; nearly all actives have a fitted effect of over 55% in size
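HEK293 cells carry an SMN2 […]–luciferase reporter in which exon 7 inclusion puts luciferase in frame. Cells were plated 10-12 h before compound addition, then incubated 30-36 h at 37C. ONE-Glo luminescence was read; sodium butyrate at 4.5 mM final served as control.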
Rab9 promoter act: activators of Rab9 promoter | actives 2.8% (n = 320,000) | AID 485297 | Huh7 Rab9 promoter-luciferase reporter, luminescence, 24 h | Potency, µM (titrated, usually from 9.22 µM), without a hit: at the top dose activation, negative = inhibition, most hits filed as activators; note: % of control where 0% means no effect; nearly all actives have a fitted effect of over 60% in size
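Huh7 cells stably carrying Rab9 promoter–luciferase reporter, plated 1500 cells/well, compound added after 2 h and incubated 24 h at 37 °C; luciferase luminescence then read after 10 min with detection reagent.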
NPC1 promoter act: activators of NPC1 promoter | Potency, µM (series often up to 9.22 µM), without a hit: at the highest dose activation, actives largely listed as activators | AID 485313 | actives 2.4% (n = 320,000) | Huh7 NPC1 promoter luciferase reporter, 24 h; note: % of control where 0% means no effect; nearly all actives have a fitted effect of over 60% in size
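Luminescence from an NPC1 promoter-driven luciferase reporter in stably transfected Huh7 cells was measured after 24 h compound treatment at 37 °C, followed by 10 min ambient incubation with luciferase detection reagent.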
* hit, by the source's call; ? = inconclusive; . = not tested or not shown. Calls come from the whole dose curve; as a rule, active = well fitted curve in the direction sought with a large enough effect; inconclusive = small, poorly fitted or top-dose-only effect, or another doubt; inactive = no such curve, though single readings can be large; an effect the other way counts as inactive or inconclusive. Potency is the fitted concentration of half-maximal effect.

SMILES	ELG1 genotox	FLuc modulator	SMN2 splice up	Rab9 promoter act	NPC1 promoter act
COc1ccc(-c2csc(NC(=O)c3ccc(N4C(=O)CCC4=O)cc3)n2)cc1	0%	0%	3%	-9%	-8%
CCOc1cccc(-c2csc(C3COc4ccccc4O3)n2)c1 (configuration not stated)	?	2.1µM*	4µM*	4µM*	?
Cc1nc2nc(SCC(=O)Nc3cccc(Cl)c3)nn2c(C)c1Cc1ccccc1	.	0%	.	.	.
COc1ccc(/C=C/C2=NN(C)C(=O)CC2)cc1	?	11µM*	11µM*	2.8µM*	2µM*
COCc1cc(=O)n2[nH]c(-c3ccco3)cc2n1	3%	-14%	.	0%	-6%
CNc1nc(-c2c[nH]c3ccccc23)cs1	8%	?	12%	13%	10%
COc1cc(OC)cc(C(=O)NC2=NCCS2)c1	?	11µM*	8%	26%	3%
N#C/C(=N\Nc1ccc(S(=O)(=O)N2CCCCCC2)cc1)C(N)=S	-17%	?	-23%	0%	-2%
O=C(NCC(=O)N1CCCC(C(F)(F)F)C1)c1ccco1 (configuration not stated)	3%	3%	.	2%	-3%
COc1ccc2nc(/C=N/NC(=O)[C@H](C)NC(=O)OC(C)(C)C)ccc2c1	?	5.4µM*	?	17%	12%
Cc1ccc(CNC(=O)Cc2noc3ccccc23)cc1	?	6.7µM*	.	1.8µM*	0.89µM*
Cc1ccsc1C(=O)OCC(=O)NC1CCCC1	?	21µM*	.	?	?
Cc1nc(NC(C)C)c2cnn(CCc3ccccc3)c2n1	15µM*	?	4%	?	24%
CN(C)C1CCN(C(=O)c2cccc(OC3CCN(S(=O)(=O)N(C)C)CC3)c2)C1 (configuration not stated)	5%	4%	.	-5%	12%
COc1ccccc1-c1c(C)nn2c(-c3ccccc3)cc(-c3ccccc3)nc12	.	1%	-7%	.	.
O=C(NNC(=S)NC(=O)c1ccco1)c1ccc(NC(=O)c2ccccc2)cc1	-6%	?	-27%	-6%	-1%
Cc1cc(C(F)(F)F)c2c(n1)sc1c(O)cc(=O)[nH]c12	-1%	-13%	9%	2%	1%
Cn1cccc1/C=C1\CCC/C(=C\c2cccn2C)C1=O	1.8µM*	6µM*	?	0.89µM*	1.3µM*
Cc1cccn2cc(-c3ccc(Cl)cc3)nc12	2.1µM*	0.38µM*	.	1.3µM*	?
Cc1oc(S(=O)(=O)N2CCCC2)cc1C(=O)Nc1ccccc1	-6%	0%	.	-10%	-2%
CCOc1ccc2c(c1)C(=O)c1cc(OCC(=O)O)ccc1-2	-8%	3.4µM*	.	2%	14%
O=C(c1ccccc1)N1CN2CN(C(=O)c3ccccc3)CC([N+](=O)[O-])(C2)C1	-1%	0%	-4%	-3%	0%
COc1cc(Cl)c(C)cc1NC(=O)COc1ccc(C)nc1[N+](=O)[O-]	10%	-20%	.	4µM*	?
CNC(=O)[C@H](C)[C@H]1C[C@]1(C)[C@H](NC(=O)OCc1ccccc1)c1ccccc1	.	.	-4%	.	.
O=C(Nc1cccc(NC(=O)c2ccc3c(c2)OCO3)c1)c1ccccc1	-2%	?	11%	1%	7%
SMILES	ELG1 genotox	FLuc modulator	SMN2 splice up	Rab9 promoter act	NPC1 promoter act
Cc1nn(-c2ccc(Cl)c(Cl)c2Cl)c(=O)c2ccccc12	-3%	2%	-12%	3%	-3%
COc1cc(NC(=S)Nc2ccccn2)cc(OC)c1	3%	9.5µM*	9%	-1%	13%
CCN(c1ncnc2c1c(-c1ccccc1)cn2-c1ccccc1)C1CCCCC1	.	-1%	.	.	.
O=C(/C=C/c1c(F)cccc1Cl)Nc1ccncc1	16%	7.6µM*	-23%	?	29%
O=C(/C=C/c1ccccc1Cl)NCc1ccco1	9%	24µM*	24%	-22%	?
COc1ccc(CC(=O)N/N=C(\C)c2cccnc2)cc1	4%	2%	.	3%	-1%
